Laboratory results from the supplement of paper PMC10849652.
Of roughly 7,900 targets only a part is listed; those with a hit were picked by preference. About 0.6% of all pairs of compound and target were hits.

Key:
Experiment in all cases: log2 fold change, soluble protein after heating vs DMSO (PISA); higher = thermal stabilisation; K562 cells, 10 uM, 30 min; active = over 0.2 and 3.5 SD of the protein, either way, in both replicates (recomputed)
[1] = compound: C1=CC=C(C=C1)[C@H](COC2=CC3=C(C=C2)NC(=O)N3)NC(=O)C4=CC=CN(C4=O)CC5=CC(=C(C=C5)F)F
Procedure, shortened: (§1)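 Soluble protein was quantified by TMTpro 16plex LC-MS/MS after channel sums were equalised. It was obtained as the supernatant after 21,000xg for 90 min from pooled aliquots of K562 cells (2×10^6 cells/mL, 10 μM compound, 30 min) heated for 3 min across 48°C-58°C and extracted in PBS with 0.5% NP-40 at 4°C. Thermal stability values are relative to control samples and come from duplicates. They are given as log2 fold changes.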

[2] = compound: CC1=C(SC2=C1C(=N[C@H](C3=NN=C(N32)C)CC(=O)N)C4=CC=C(C=C4)Cl)C
Procedure, shortened: as §1

[3] = compound: CC1=C2C(=CC=C1)N=C(N(C2=O)C3=CC=CC=C3C)CN4C=NC5=C(N=CN=C54)N
Procedure, shortened: as §1

[4] = compound: Cc1sc2c(c1C)C(c1ccc(Cl)cc1)=N[C@@H](CC(=O)OC(C)(C)C)c1nnc(C)n1-2
Procedure, shortened: as §1

[5] = compound: c1ccc([C@@H]2C[C@H]2NC2CCNCC2)cc1
Procedure, shortened: as §1

Measured: log2 fold change

CCND3 (UniProt P30281)
inactive: [1] -0.105 | [2] -0.015 | [3] 0.121 | [4] 0.033 | [5] 0.053

CDK16 isoform 2 (UniProt Q00536)
Chain of UniProt Q00536 (Q00536 whole entry, looked up): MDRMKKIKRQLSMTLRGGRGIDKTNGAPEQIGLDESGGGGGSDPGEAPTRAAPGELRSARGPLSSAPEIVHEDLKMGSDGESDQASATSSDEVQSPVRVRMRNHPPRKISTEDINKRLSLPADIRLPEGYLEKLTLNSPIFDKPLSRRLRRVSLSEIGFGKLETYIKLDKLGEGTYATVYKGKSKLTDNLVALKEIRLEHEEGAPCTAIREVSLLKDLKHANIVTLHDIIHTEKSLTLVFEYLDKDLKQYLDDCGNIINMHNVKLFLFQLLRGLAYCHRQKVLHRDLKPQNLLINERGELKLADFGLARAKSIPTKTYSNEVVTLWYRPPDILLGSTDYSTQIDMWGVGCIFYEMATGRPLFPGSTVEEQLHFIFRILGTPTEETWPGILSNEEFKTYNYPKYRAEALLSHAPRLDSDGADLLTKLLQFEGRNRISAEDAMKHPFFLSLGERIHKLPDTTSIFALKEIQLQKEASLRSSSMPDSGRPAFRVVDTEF
inactive: [1] -0.009 | [2] 0.026 | [3] 0.043 | [4] -0.014 | [5] -0.074

CAD (UniProt P27708)
inactive: [1] -0.115 | [2] 0.048 | [3] -0.019 | [4] -0.005 | [5] -0.033

CSTF2 (UniProt P33240)
inactive: [1] 0.017 | [2] 0.04 | [3] 0.057 | [4] -0.026 | [5] 0.021

CDC42EP1 (UniProt Q00587)
Chain of UniProt Q00587 (Q00587 whole entry, looked up): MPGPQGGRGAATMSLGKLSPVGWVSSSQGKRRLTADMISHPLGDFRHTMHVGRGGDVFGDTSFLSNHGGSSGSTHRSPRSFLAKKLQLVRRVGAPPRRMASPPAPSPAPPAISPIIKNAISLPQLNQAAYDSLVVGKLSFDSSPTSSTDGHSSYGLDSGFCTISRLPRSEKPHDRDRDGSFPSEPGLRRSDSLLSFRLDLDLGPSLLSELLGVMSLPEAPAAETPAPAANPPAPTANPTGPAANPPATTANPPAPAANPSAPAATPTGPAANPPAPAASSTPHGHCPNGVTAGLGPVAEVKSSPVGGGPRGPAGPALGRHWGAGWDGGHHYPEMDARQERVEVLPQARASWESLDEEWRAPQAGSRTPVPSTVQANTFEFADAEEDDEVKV
inactive: [1] -0.067 | [2] 0.107 | [3] 0.041 | [4] 0.043 | [5] -0.029

C9orf64 (UniProt Q5T6V5)
Chain of UniProt Q5T6V5 (Q5T6V5 whole entry, looked up): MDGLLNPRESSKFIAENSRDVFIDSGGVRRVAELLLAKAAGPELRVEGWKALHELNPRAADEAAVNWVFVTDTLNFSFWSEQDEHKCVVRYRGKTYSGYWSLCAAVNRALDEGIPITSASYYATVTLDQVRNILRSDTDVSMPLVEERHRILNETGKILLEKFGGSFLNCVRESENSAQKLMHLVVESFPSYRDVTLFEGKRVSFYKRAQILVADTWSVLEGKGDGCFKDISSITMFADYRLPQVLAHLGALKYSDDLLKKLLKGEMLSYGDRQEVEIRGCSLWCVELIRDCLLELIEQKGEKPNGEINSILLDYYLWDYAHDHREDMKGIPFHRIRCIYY
inactive: [1] -0.15 | [2] 0.054 | [3] 0.097 | [4] 0.052 | [5] -0.066

CBX5 (UniProt P45973)
Chain of UniProt P45973 (P45973 whole entry, looked up): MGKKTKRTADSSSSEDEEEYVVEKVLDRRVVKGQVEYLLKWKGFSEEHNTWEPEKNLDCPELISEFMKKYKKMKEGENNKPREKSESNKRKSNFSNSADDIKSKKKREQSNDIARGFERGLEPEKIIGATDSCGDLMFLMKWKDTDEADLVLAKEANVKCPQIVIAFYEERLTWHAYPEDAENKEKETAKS
inactive: [1] -0.001 | [2] 0.029 | [3] 0.05 | [4] 0.016 | [5] 0.008

CPSF6 isoform 2 (UniProt Q16630)
inactive: [1] 0.036 | [2] -0.038 | [3] 0.048 | [4] 0.02 | [5] -0.016

CAVIN1 (UniProt Q6NZI2)
inactive: [1] 0.017 | [2] -0.127 | [3] -0.103 | [4] 0.101 | [5] 0

CDK5 (UniProt Q00535)
inactive: [1] -0.015 | [2] 0.087 | [3] -0.003 | [4] -0.023 | [5] -0.005

C9orf72 (UniProt Q96LT7)
Chain of UniProt Q96LT7 (Q96LT7 whole entry, looked up): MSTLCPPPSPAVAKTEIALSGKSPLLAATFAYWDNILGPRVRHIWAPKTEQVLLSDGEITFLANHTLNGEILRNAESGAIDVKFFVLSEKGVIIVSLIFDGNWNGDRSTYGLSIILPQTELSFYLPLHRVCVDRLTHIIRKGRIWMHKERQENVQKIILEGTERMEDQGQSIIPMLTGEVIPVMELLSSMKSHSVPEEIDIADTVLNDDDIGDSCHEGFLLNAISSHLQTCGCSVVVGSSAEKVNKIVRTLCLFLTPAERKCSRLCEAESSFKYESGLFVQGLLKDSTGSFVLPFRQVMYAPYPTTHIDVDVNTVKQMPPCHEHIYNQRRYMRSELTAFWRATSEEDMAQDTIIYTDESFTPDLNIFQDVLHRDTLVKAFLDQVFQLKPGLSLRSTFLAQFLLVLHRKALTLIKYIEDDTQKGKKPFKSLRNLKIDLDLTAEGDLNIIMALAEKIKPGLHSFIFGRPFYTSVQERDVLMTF
inactive: [1] 0.02 | [2] 0.009 | [3] 0.085 | [4] -0.115 | [5] 0.002

CDK12 (UniProt Q9NYV4)
inactive: [1] 0.102 | [2] -0.425 | [3] -0.103 | [4] 0.112 | [5] 0.008

CLINT1 (UniProt Q14677)
inactive: [1] 0.063 | [2] 0.131 | [3] -0.005 | [4] -0.009 | [5] 0.157

CPD (UniProt O75976)
inactive: [1] 0.008 | [2] 0.014 | [3] 0.044 | [4] -0.013 | [5] 0.053

CDK5RAP3 isoform 4 (UniProt Q96JB5)
Chain of UniProt Q96JB5 (Q96JB5 whole entry, looked up): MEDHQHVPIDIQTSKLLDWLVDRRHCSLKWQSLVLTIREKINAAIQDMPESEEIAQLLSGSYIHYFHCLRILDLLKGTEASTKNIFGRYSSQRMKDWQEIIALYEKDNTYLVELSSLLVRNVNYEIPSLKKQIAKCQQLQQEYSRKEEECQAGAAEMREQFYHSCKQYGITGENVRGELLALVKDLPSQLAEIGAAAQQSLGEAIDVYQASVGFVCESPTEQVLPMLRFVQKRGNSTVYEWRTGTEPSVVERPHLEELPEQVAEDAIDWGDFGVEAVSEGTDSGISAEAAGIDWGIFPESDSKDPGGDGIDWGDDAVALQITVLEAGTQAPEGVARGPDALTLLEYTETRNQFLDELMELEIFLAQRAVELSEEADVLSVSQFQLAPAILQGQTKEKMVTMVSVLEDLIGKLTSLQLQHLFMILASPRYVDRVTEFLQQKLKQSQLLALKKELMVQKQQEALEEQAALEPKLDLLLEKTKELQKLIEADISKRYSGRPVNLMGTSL
inactive: [1] -0.042 | [2] 0.054 | [3] 0.099 | [4] 0 | [5] -0.05

CLCN3 isoform 2 (UniProt P51790)
Chain of UniProt P51790 (P51790 whole entry, looked up): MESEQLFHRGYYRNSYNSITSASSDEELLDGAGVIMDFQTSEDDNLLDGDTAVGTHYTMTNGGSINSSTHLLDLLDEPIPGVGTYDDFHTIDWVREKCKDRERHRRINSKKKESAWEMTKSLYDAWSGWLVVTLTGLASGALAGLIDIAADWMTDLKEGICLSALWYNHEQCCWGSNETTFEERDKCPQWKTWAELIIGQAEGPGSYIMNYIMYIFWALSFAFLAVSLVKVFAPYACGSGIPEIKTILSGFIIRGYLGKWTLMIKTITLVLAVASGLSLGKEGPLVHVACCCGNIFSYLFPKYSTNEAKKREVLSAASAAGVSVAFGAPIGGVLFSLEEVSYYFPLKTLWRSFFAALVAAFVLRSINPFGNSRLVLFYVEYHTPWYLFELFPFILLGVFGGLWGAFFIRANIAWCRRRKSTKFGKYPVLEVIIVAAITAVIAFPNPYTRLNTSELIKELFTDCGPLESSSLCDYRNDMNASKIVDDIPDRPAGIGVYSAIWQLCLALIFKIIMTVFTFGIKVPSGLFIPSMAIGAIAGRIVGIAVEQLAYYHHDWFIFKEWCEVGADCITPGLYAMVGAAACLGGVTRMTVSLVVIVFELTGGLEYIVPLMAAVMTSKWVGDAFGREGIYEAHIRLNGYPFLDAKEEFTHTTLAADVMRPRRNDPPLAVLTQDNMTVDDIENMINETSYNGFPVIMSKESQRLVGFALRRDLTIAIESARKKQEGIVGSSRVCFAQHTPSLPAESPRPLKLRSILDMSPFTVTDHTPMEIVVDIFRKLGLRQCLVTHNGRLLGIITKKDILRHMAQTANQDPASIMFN
inactive: [1] 0.044 | [2] -0.006 | [3] -0.014 | [4] -0.021 | [5] 0.013

CHKA (UniProt P35790)
inactive: [1] -0.055 | [2] -0.023 | [3] 0.124 | [4] -0.004 | [5] 0.19

COX7B (UniProt P24311)
inactive: [1] -0.003 | [2] 0.001 | [3] 0.063 | [4] -0.018 | [5] 0.018

CPT1A (UniProt P50416)
Chain of UniProt P50416 (P50416 whole entry, looked up): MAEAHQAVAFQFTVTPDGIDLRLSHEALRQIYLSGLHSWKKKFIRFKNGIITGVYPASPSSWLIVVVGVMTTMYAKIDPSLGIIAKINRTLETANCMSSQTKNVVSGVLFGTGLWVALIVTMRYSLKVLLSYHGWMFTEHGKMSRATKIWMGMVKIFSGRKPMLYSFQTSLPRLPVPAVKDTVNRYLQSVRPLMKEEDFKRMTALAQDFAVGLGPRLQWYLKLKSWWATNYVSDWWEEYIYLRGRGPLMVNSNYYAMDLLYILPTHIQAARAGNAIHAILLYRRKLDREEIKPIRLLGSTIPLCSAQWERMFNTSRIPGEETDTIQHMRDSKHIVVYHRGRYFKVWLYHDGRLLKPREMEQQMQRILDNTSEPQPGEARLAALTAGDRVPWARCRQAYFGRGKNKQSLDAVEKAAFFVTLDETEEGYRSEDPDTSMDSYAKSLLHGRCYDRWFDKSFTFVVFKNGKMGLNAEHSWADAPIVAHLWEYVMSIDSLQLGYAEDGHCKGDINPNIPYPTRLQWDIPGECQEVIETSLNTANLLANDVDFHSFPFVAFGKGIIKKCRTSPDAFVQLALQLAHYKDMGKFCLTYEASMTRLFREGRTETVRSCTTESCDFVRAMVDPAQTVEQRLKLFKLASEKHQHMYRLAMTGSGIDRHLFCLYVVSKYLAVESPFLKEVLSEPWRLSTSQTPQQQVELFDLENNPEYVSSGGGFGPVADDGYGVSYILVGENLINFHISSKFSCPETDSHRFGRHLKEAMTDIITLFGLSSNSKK
inactive: [1] 0.095 | [2] 0.011 | [3] 0.125 | [4] -0.022 | [5] -0.118

CREB3L2 (UniProt Q70SY1)
Chain of UniProt Q70SY1 (Q70SY1 whole entry, looked up): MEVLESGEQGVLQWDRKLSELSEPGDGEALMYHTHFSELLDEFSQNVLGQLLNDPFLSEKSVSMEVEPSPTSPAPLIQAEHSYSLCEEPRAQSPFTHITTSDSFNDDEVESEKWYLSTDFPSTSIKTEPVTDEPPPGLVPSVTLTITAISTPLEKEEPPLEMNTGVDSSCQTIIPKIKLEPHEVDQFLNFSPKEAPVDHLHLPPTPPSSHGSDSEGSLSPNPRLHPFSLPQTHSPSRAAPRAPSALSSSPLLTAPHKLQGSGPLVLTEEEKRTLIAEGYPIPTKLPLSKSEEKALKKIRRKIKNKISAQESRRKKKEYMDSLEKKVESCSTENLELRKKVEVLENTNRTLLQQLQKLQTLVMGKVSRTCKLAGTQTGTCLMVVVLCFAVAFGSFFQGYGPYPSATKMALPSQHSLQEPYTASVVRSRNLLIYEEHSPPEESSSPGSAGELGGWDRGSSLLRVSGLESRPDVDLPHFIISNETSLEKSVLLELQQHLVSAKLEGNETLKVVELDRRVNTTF
inactive: [1] 0.331 | [2] -0.15 | [3] 0.296 | [4] -0.143 | [5] -0.247

COX20 isoform 2 (UniProt Q5RI15)
inactive: [1] 0.071 | [2] 0.05 | [3] 0 | [4] -0.022 | [5] 0.042

CCNT1 (UniProt O60563)
inactive: [1] 0.108 | [2] -0.022 | [3] -0.036 | [4] 0.085 | [5] 0.072

CCZ1 (UniProt P86791)
inactive: [1] 0.011 | [2] 0.009 | [3] 0.02 | [4] 0.017 | [5] -0.024

CCDC9 (UniProt Q9Y3X0)
inactive: [1] -0.019 | [2] -0.012 | [3] -0.118 | [4] 0.091 | [5] 0.041

CLINT1 isoform 3 (UniProt Q14677)
inactive: [1] 0.053 | [2] -0.039 | [3] -0.01 | [4] 0.046 | [5] 0.044

COMMD2 (UniProt Q86X83)
Chain of UniProt Q86X83 (Q86X83 whole entry, looked up): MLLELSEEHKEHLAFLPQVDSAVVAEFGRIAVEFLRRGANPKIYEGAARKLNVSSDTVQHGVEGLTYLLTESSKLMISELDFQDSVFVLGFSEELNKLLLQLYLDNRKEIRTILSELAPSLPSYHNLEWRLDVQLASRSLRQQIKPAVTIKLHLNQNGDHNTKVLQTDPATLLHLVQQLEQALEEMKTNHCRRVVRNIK
inactive: [1] -0.029 | [2] 0.053 | [3] 0 | [4] -0.199 | [5] 0.04

CRMP1 isoform 2 (UniProt Q14194)
inactive: [1] -0.014 | [2] 0.074 | [3] -0.066 | [4] 0.002 | [5] -0.006

CSNK2B (UniProt P67870)
Chain of UniProt P67870 (P67870 whole entry, looked up): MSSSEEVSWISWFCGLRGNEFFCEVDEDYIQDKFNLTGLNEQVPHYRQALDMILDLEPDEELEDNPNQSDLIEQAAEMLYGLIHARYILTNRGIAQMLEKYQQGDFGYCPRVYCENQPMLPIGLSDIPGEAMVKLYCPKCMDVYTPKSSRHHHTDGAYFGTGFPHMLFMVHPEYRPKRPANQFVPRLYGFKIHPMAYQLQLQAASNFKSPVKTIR
inactive: [1] -0.047 | [2] 0.043 | [3] 0 | [4] -0.028 | [5] 0.018

CASC3 (UniProt O15234)
inactive: [1] 0.02 | [2] 0.044 | [3] 0.015 | [4] 0.244 | [5] 0.025
